OvCa metastasis: Primary qHTS assay for Inhibitors of ovarian cancer metastasis using an organotypic tumor microenvironment (TME) model; SKOV3ip1-GFP adhesion/invasion on 3D omental model, fluorescence; Potency, µM (highest dose often 45.8 µM), inactives show top-dose activity change, negative = inhibition, usual class: inhibitors; 0.1% of 46,000 active; AID 1963576, 2024;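 note: potency is the fitted concentration of half-maximal effect; plate controls were DMSO wells for no effect and tomatine positive control wells for full effect; nearly all actives have a fitted effect of over 65% in size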
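A 3D layer of primary human omental fibroblasts, mesothelial cells, fibronectin and collagen I, grown 48 hr, received SKOV3ip1-GFP cells in serum-free medium plus compounds at 0.36-46 umol/L. After 2 hr RT and 16 hr 37 C, fixed adherent GFP cells were counted; normalized to DMSO and tomatine.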
NTMT1 inhibitor: Primary qHTS for Inhibitors of N-terminal methyltransferase 1 (NTMT1): MTaseGlo Assay. NTMT1 MTase-Glo SAH luminescence, purified enzyme. Potency, µM (top dose mostly 114 µM), without a hit: at the highest dose activity change, negative = inhibition, actives largely listed as inhibitors. 2.5% of 59,000 active;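 note: potency is the fitted concentration of half-maximal effect; plate controls were DMSO vehicle for no effect and no enzyme for full effect; nearly all actives have a fitted effect of over 65% in size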
GPR32 ag: qHTS for Agonists of Human Resolvin D1 Receptor DRV1. Probable G-protein coupled receptor 32 (Homo sapiens), O75388. CHO-K1 GPR32 beta-arrestin PathHunter luminescence, 90 min; zero percent set by DMSO-only wells. activation, % at 76.9 µM. 2.5% of 48,000 active. AID 1346428, 2018;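 active = activation of at least 60% and not above a set upper limit, about 1 call in 100 departs from these limits; inconclusive = activation of 40% to 60%, or above that upper limit; inactive = activation under 40%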; note: 0% is about no effect
Target sequence (O75388 whole entry, looked up): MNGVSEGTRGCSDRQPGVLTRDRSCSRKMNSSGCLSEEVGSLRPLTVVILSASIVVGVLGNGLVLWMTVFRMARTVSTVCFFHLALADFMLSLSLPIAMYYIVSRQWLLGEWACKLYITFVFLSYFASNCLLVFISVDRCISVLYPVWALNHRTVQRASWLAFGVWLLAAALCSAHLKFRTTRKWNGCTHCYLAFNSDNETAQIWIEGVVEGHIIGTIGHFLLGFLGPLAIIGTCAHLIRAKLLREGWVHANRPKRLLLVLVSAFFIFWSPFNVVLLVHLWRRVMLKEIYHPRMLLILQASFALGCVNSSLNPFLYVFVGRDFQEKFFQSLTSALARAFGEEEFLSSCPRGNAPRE
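Beta-arrestin recruitment read-out: luminescence from complemented beta-Gal in CHO-K1 GPR32 PathHunter cells, measured 1 h after detection reagent at ambient temperature following 90 min compound exposure at 37 °C; DMSO served as basal (EC0) control.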
FH mod: Identification of activators of human fumarate hydratase by quantitative high-throughput screening | Fumarate hydratase, mitochondrial (Homo sapiens), P07954 | FH coupled MDH/diaphorase resazurin fluorescence, 15 min | Potency, µM (top dose mostly 79.9 µM), for inactives: top-dose activity change, negative = inhibition, hits mostly inhibitors | 0.22% of 54,000 active; note: potency is the fitted concentration of half-maximal effect; % is set by controls: 0 for no effect and ±100 for the full control effect; the screen sought activators but most active calls are inhibition curves; nearly all actives have a fitted effect of over 45% in size
NNMT counter: Counterscreen qHTS for Inhibitors of N-terminal methyltransferase 1 (NTMT1): NNMT MTaseGlo assay | shares compounds with NTMT1 inhibitor | NNMT MTase-Glo luminescence, SAH detection | Potency, µM (top dose mostly 57.1 µM), without a hit: top-dose activity, negative = inhibition, usual class: inhibitors | 10% of 120 active
An asterisk follows results filed as active; ! = not active in a repeat; [ ] = dose if it differs, or a comment. Rows were chosen to be rich in hits. Some 3.8% of all compounds tested hit in one or more screens of this group. Unless noted, calls come from the whole dose curve; as a rule, active = well fitted curve in the direction sought with a large enough effect; inconclusive = small, poorly fitted or top-dose-only effect, or another doubt; inactive = no such curve, though single readings can be large; an effect the other way counts as inactive or inconclusive.

`CCN1CCC(n2cc(CNc3cc(Cl)c4ncc(C#N)c(Nc5ccc(F)c(Cl)c5)c4c3)nn2)CC1` gave OvCa metastasis -1.5%, NTMT1 inhibitor 2.51µM*, FH mod -8.7% and NNMT counter inconclusive.
Oc1c(C(c2ccc(Cl)cc2Cl)N2CCN(c3ccccc3)CC2)sc2nc(-c3ccco3)nn12 (stereo not drawn) was read as OvCa metastasis -6.1%, NTMT1 inhibitor 5.0%, GPR32 ag -5.7 and FH mod inconclusive.
`Cn1nc(-c2ccc(C(=O)Nc3cccc(C(F)(F)F)c3)cc2)c2ccccc2c1=O` gave OvCa metastasis inactive, NTMT1 inhibitor 12.6%, GPR32 ag 4.5 and FH mod -3.0%.
Screening O=c1c2ccccc2nc2sc(NCc3ccc(Cc4ccccc4)cc3)nn12 returned NTMT1 inhibitor 3.1%.
Screening CNC(=O)c1cc(Nc2nnc(-c3ccc(O)cc3)c3ccccc23)ccc1OC returned OvCa metastasis 2.5%, NTMT1 inhibitor -7.0%, GPR32 ag 0.3 and FH mod -9.6%.
COc1ccccc1NC(=O)C1=C(C)Nc2nc(SCc3ccccc3F)nn2C1c1ccncc1 (stereo not drawn) was read as OvCa metastasis 2.8%, NTMT1 inhibitor 89.1µM*, GPR32 ag 4.5 and FH mod -2.1%.
Screening O=C(O)C[C@@H](NC(=O)c1cc(-c2ccc(-c3ccncc3)cc2)cs1)c1ccccc1 returned NTMT1 inhibitor 1.0%[57.5 µM] and FH mod -3.2%.
`Nc1ccc(C(=O)c2cc3c(ccc4ccccc43)[nH]2)cc1` gave OvCa metastasis -10.1%, NTMT1 inhibitor -1.6%[57.5 µM] and FH mod -11.9%[53.3 µM].
For O=C(COc1ccccc1)Nc1ccc2nc(SCCOc3ccccc3)sc2c1 the results were OvCa metastasis 5.0%, NTMT1 inhibitor 0.8%, GPR32 ag -5.0 and FH mod -0.6%.
`CC/C(=C(\c1ccc(O)cc1)c1ccc(OCCNC)cc1)c1ccccc1` gave NTMT1 inhibitor 22.4µM*, FH mod -10.7% and NNMT counter inconclusive.
For CC[N+]1(C/C2=C/CCCCCC2)CCC(NC(=O)C2c3cc(Cl)ccc3Oc3ccc(Cl)cc32)CC1 (stereo not drawn) the results were NTMT1 inhibitor inconclusive, FH mod 1.8% and NNMT counter inconclusive.
For CN(C)C/C=C/C(=O)Nc1cc2c(Nc3ccc(F)c(Cl)c3)ncnc2cc1OC1CCOC1 (stereo not drawn) the results were NTMT1 inhibitor 6.31µM*, FH mod 16.3% and NNMT counter inconclusive.
For COc1ccc(CNC(=O)C(=O)NCC(c2ccco2)S(=O)(=O)c2cccs2)cc1 (stereo not drawn) the results were OvCa metastasis -3.7%, NTMT1 inhibitor -0.1%, GPR32 ag -11.5 and FH mod -2.5%.
`Cc1ccc(Cn2ccn(CC(=O)Nc3c(C)cc(C)cc3C)c(=O)c2=O)cc1` gave OvCa metastasis -3.7%, NTMT1 inhibitor 50.1µM*, GPR32 ag -0.6 and FH mod 6.6%.
For Cc1oc2ncnc(N3CCOCC3)c2c1C(=O)Nc1ccc(Br)cc1F the results were OvCa metastasis -9.5%, NTMT1 inhibitor 89.1µM*, GPR32 ag 16.1 and FH mod -8.9%.
N#Cc1cnc2c(Cl)cc(NCc3cn(CCN4CCCCCC4)nn3)cc2c1Nc1ccc(F)c(Cl)c1 was read as NTMT1 inhibitor 10µM* and FH mod -11.2%.
For Cc1ccc(NC(=O)c2cc(S(=O)(=O)N3CCC(C)CC3)cn2C)cc1Cl the results were OvCa metastasis inactive, NTMT1 inhibitor 89.1µM*, GPR32 ag -0.8 and FH mod -3.7%.
`Cc1ccc(NS(=O)(=O)c2ccc3[nH]c4c(c3c2)CCCCCC4)cc1` gave OvCa metastasis -14.6%, NTMT1 inhibitor inconclusive, GPR32 ag 101.7* and FH mod inconclusive.
For CCC(Cc1ccccc1)NC(=O)Cn1nc(C)n2c(cc3occc32)c1=O (stereo not drawn) the results were OvCa metastasis 9.8%, NTMT1 inhibitor 89.1µM*, GPR32 ag -9.5 and FH mod -1.9%.
For CC(=O)N[C@@H](CC(=O)O)C(=O)N[C@@H](CCC(=O)O)C(=O)N[C@H](C(=O)N[C@@H](CC(=O)O)C(=O)Nc1ccc2c(C)cc(=O)oc2c1)C(C)C the results were NTMT1 inhibitor 7.1%[57.5 µM] and FH mod 20µM*.
For CCC(=O)N1CCc2cc(CNS(=O)(=O)c3ccc(C(C)C)cc3)ccc21 the results were OvCa metastasis inactive, NTMT1 inhibitor 6.4%, GPR32 ag 108.6* and FH mod -18.3%.

High-throughput results from PubChem.
